# The campaign covered roughly 3,200 compounds. About 75 (2%) showed an effect of 50% or more. Shown is part of a subset that was picked to be rich in strong results.
# Tested on: T1, S. aureus MSSA476
# T1 construct: MSSA476
# Parameters: species or system S. aureus MSSA476 (TSB) or V. cholerae SAD30 (LB); 384-well bacterial growth screen at 25 uM, OD600 relative to DMSO control
# Details: 25 µM; inhibitor
row,SMILES,% of control remaining [%]
1,"CC(Cl)C(=O)c1ccc(Cl)cc1 (stereo not shown) [10-O04, 2-chloro-1-(4-chlorophenyl)propan-1-one]",129.063
2,"N#Cc1ccc(NC(=O)CCl)cc1Cl [4-N03, 2-chloro-N-(3-chloro-4-cyanophenyl)acetamide]",74.7022
3,"CCn1c(-c2ccccc2)c(C(=O)CCl)c2ccccc21 [10-E12, 2-chloro-1-(1-ethyl-2-phenyl-1H-indol-3-yl)ethan-1-one]",-0.3125
4,"C=CC(=O)Nc1ccc(C(=O)N2CCC3(CC2)OCCCO3)cc1 [2-D16, N-(4-{1,5-dioxa-9-azaspiro[5.5]undecane-9-carbonyl}phenyl)prop-2-enamide]",123.586

# — publication PMC11995724, “Antibiotic target discovery by integrated phenotypic and activity-based profiling of electrophilic fragments” (Cell chemical biology, 2025)
